Results reported in ChEMBL document CHEMBL1201862, “PubChem BioAssay data set” (2004).
In all, about 400,000 compounds went through this assay and about 2,100 (0.53%) were called active. About 14% were inconclusive and are not listed. How the calls were made is not given here. Only a selection was taken, and actives are over-represented in it overall.

What follows are molecules tested against Ataxin-2 (Homo sapiens) (UniProt Q99700) (assay: qHTS for Inhibitors of ATXN expression.).
Assay type: functional

Ataxin-2 (Homo sapiens), sequence (Q99700 whole entry): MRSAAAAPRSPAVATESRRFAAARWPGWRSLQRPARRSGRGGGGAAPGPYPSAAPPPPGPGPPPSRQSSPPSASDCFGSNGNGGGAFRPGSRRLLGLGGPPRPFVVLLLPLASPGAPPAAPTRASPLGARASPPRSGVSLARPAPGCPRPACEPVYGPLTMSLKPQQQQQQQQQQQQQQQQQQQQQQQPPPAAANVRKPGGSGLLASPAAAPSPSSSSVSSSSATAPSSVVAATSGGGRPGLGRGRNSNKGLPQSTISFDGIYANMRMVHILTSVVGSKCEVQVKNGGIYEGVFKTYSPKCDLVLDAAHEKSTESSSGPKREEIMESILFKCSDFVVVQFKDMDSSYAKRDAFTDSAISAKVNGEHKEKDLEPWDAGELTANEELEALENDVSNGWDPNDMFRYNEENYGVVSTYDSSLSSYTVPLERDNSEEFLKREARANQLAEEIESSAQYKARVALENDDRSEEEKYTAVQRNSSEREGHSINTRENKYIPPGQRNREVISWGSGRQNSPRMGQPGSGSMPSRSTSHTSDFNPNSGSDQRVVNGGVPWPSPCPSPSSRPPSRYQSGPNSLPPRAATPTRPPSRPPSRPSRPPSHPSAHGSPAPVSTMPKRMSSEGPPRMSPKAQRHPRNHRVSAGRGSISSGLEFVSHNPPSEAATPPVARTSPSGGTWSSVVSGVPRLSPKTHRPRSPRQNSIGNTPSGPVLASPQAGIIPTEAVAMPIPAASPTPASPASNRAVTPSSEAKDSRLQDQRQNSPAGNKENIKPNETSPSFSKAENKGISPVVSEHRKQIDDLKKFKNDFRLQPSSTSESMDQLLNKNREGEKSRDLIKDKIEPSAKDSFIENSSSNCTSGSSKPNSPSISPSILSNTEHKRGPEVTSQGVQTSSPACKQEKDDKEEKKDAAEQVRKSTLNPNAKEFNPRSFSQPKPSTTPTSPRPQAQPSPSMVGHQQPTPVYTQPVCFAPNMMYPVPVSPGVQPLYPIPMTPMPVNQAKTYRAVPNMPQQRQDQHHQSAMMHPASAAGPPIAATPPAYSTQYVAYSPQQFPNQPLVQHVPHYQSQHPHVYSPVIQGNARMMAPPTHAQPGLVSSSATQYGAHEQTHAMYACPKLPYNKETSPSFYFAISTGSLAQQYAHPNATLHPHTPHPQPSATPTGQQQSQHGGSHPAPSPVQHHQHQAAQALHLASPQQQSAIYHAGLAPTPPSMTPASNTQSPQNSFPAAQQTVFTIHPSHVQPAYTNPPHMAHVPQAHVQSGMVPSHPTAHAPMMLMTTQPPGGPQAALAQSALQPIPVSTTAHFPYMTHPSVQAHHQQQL

| SMILES | Potency |
| --- | --- |
| O[C@H]1C[C@H](c2ccc(Cl)cc2)N(Cc2cccs2)C[C@@H]1n1cc(-c2ccc(F)cc2)nn1 | 25.1 µM (active) |
| Cc1ccc2oc(Nc3nc(C)c(C)c(C)n3)nc2c1 | inactive |
| CCCCc1c(-c2ccccc2Br)ncn1CCc1ccccc1OC | 28.2 µM (active) |
| COc1ccc(C2C=C(c3ccccc3)Nc3nc(NC(=O)c4ccc(C)cc4)nn32)cc1 (centres undefined) | inactive |
| COc1ccc(COc2cc(-c3cccc(OC)c3)nc3ccc(N)cc23)cc1 | inactive |
| CCN(C(=O)CSc1nnc(C2CC2)n1-c1ccccc1)C1CCS(=O)(=O)C1 (centres undefined) | inactive |
| Cc1nc2ccccc2c(=O)n1/N=C/c1ccc(O)c(O)c1O | inactive |
| O=c1c2ccccc2oc2ccc(C#CC3(O)CCCCC3)cc12 | 28.2 µM (active) |
| O=C(O)CCCCCNS(=O)(=O)c1ccc2c3c(cccc13)C(=O)N2 | inactive |
| Cc1sc2ncn(CC(=O)NCCCC(=O)N3CCN(Cc4ccc5c(c4)OCO5)CC3)c(=O)c2c1C | inactive |
| CCCn1c(=N)c(C(=O)NCC2CCCO2)cc2c(=O)n3cc(C)ccc3nc21 (centres undefined) | inactive |
| COCCNC(=O)/C(C#N)=C/c1c(N2CCN(C)CC2)nc2ccccn2c1=O | inactive |
| COc1ccc(CC(N)c2csc(NC(=O)Nc3ccc(C(C)C)cc3)n2)cc1 (centres undefined) | 39.8 µM (active) |
| O=C(CC1C(=O)NCCN1C(=O)Nc1ccc(F)cc1)Nc1ccc(F)cc1 (centres undefined) | inactive |
| O=C1/C(=C/NCc2ccccn2)c2ccccc2C(=O)N1c1ccccc1 | inactive |
| N#C/C(=C\c1cccnc1)c1nc2ccccc2[nH]1 | inactive |
| CCC/C=N/Nc1nc2ccccc2s1 | inactive |
| CC(C)c1ccc2[nH]c3c(c2c1)CCC/C3=N\NC(=O)c1ccncc1 | inactive |
| COc1cccc(/C=C/C(=O)c2ccc(NC3=NCCCS3)cc2)c1 | 39.8 µM (active) |
| Cc1ccc(NC(=O)COC(=O)CSC(=S)N2CCOCC2)cc1 | inactive |
| CC(C)(C)c1ccc(C(O)c2nc(-c3ccccc3Cl)c[nH]2)cc1 (centres undefined) | 39.8 µM (active) |
| COc1ccc(NC(=O)N(C)C[C@H]2Oc3c(NC(=O)c4nc5ccccc5s4)cccc3C(=O)N([C@@H](C)CO)C[C@H]2C)cc1 | 39.8 µM (active) |
| O=C1[C@@H](c2ccccc2)[C@@H](c2ccccc2)N1c1cccnc1 | 25.1 µM (active) |
| O=C(CSc1ccccc1)NCCc1ccc(F)cc1 | inactive |
| Cn1c(N)c(C(=O)N/N=C/c2ccccc2)sc1=S | inactive |

| SMILES | Potency |
| --- | --- |
| CCCSc1nnc(NC(=O)c2sc3nc(-c4cccs4)ccc3c2N)s1 | inactive |
| CCOC(=O)C1=C(CN2CCN(c3ccc(OC)cc3)CC2)NC(=O)NC1c1ccc(Cl)cc1 (centres undefined) | 39.8 µM (active) |
| COCCNC(=O)c1c(N)n(-c2ccccc2)c2nc3ccccc3nc12 | inactive |
| CCCn1c(O)nnc1SCC(=O)N1N=C2/C(=C/c3ccc(OC)cc3)CCCC2C1c1ccc(OC)cc1 (centres undefined) | 25.1 µM (active) |
| O=C1C(=O)c2c(C(=O)c3ccccc3)coc2-c2ccccc21 | 35.5 µM (active) |
| O=c1[nH]c(=O)c2nc3c4ccccc4c4ccccc4c3nc2[nH]1 | inactive |
| COc1cccc(NC(=O)C(=O)NCC2CCCN2S(=O)(=O)c2cccs2)c1 (centres undefined) | inactive |
| COc1ccccc1/C=C/C(=O)NCC(=O)N=Nc1c(O)[nH]c2ccccc12 | inactive |
| CCNc1nc(C)c(CN(C(C)=O)c2ccccc2)nc1C#N | inactive |
| CC1=[N+](C)c2c(ccc3cccnc23)C1(C)C | inactive |
| O=C(O)c1ccc2nc(-c3ccco3)c(-c3ccco3)nc2c1 | inactive |
| Cc1cccc2cc3c(NC(=O)C(C)(C)C)nn(CC(C)C)c3nc12 | inactive |
| CN1CCCC1CCNc1ccc2c(=O)c3ccccc3oc2c1 (centres undefined) | inactive |
| Oc1ccc(N=Nc2ccc3c(c2)OCCO3)c2ncccc12 | 15.8 µM (active) |
| CCCOc1c(Br)cc(C2C3=C(CCCC3=O)N(C)C3=C2C(=O)CCC3)cc1OC | inactive |
| Cc1cccc(N2CC(c3nc4ccccc4n3C)CC2=O)c1C (centres undefined) | inactive |
| Nc1cc2c(cc1O)CCCC2 | inactive |
| N#Cc1c(Cl)nc(-c2ccncc2)nc1-c1ccccc1 | inactive |
| CC(NNC(=S)N1CCCCCC1)c1ccc2ccccc2n1 (centres undefined) | 12.6 µM (active) |
| Cn1cccc1C1C=C(c2ccc(C(C)(C)C)cc2)Nc2ncnn21 (centres undefined) | inactive |
| CCOCCCNC(=O)CN1CCN(S(=O)(=O)c2ccc3c(c2)CCC3)CC1 | inactive |
| CN(C)c1ccc(/C=N/NC(=O)c2cccc(N3CCCC3=O)c2)cc1 | inactive |
| O=C(NCc1csc(-c2cccs2)n1)c1cccc(Cl)c1 | inactive |
| COCc1cc(C)nc2sc(C(=O)Nc3ccccc3OC)c(N)c12 | inactive |
| CN(O)C(=S)c1ccccc1 | 8.91 µM (active) |

| SMILES | Potency |
| --- | --- |
| CN(C)c1ccc(/C=C/c2nc(O)c3ccccc3n2)cc1 | inactive |
| CCCCCCN1C[C@H](n2cc(-c3ccc(F)cc3)nn2)[C@@H](O)C[C@@H]1c1ccc(Cl)cc1 | 22.4 µM (active) |
| COc1ccc(/C=N/NC(=O)Nc2cccc3nsnc23)cc1 | inactive |
| CCN(CC)c1ccc2c(Cl)cc(=O)oc2c1 | inactive |
| COc1ccc(N2C(=O)CC(NNc3ncc(Cl)cc3Cl)C2=O)cc1 (centres undefined) | inactive |
| COC(=O)c1ccc(NS(=O)(=O)c2ccc3c(c2)n(C)c(=O)n3C)cc1 | inactive |
| COc1ccc(N2C(=O)CC(Nc3ccc(C(=O)O)cc3)C2=O)cc1OC (centres undefined) | inactive |
| Cc1ccc2nc(N3C(=O)C(O)=C(C(=O)c4ccc(C)o4)C3c3cccc(O)c3)sc2c1 (centres undefined) | inactive |
| Cc1c(C)c2cc(Cl)c(O)c(CN3CCN(C)CC3)c2oc1=O | inactive |
| O=c1cc(CN2CCN(S(=O)(=O)c3ccc4c(c3)OCCO4)CC2)c2ccc(O)cc2o1 | inactive |
| COC(=O)c1ccc(NC(=O)c2cccc(N3C(=O)C4C5C=CC(C6CC56)C4C3=O)c2)cc1 (centres undefined) | 39.8 µM (active) |
| CCCCCCCCN1C(=O)[C@H](CC(=O)NCc2cccs2)C[C@@]2(C(=O)OCC)CCCC=C12 | 39.8 µM (active) |
| Cc1cccc(N(CC(O)Cn2c3ccccc3c3ccccc32)S(=O)(=O)c2ccc(F)cc2)c1 (centres undefined) | 15.8 µM (active) |
| COc1cccc(/C=N/n2c(SC)nnc2-c2ccccc2)c1O | inactive |
| Cc1nn(C(=O)CCCC(=O)NCc2ccccc2)c2ccccc12 | inactive |
| COc1cc(C(=O)OCc2ccc(C)cc2)cc(NC(=O)c2cccs2)c1OC | inactive |
| Cc1cc(C)n(-c2cc(C(C)(C)C)nc3c(-c4ccccc4)cnn23)n1 | inactive |
| Cc1ccccc1/C=N/Nc1ccnc2cc(Cl)ccc12 | 28.2 µM (active) |
| Cc1ccc(C2=CC(c3ccc(C)cc3)n3ncnc3N2)cc1 (centres undefined) | inactive |
| C/C(Cl)=C\Cn1c(O)c(/N=N/C(=N)S)c2ccccc21 | 29.9 µM (active) |
| CCOc1cc(CNC(C)(C)CO)cc(Br)c1OCc1ccc(Cl)cc1Cl | 39.8 µM (active) |
| Nc1c(C(=O)Nc2ccccc2F)sc2nc(Cc3ccccc3)cc(C(F)(F)F)c12 | inactive |
| Cc1ccc(N2CCN(S(=O)(=O)c3nnc(NC(=O)c4ccco4)s3)CC2)cc1 | inactive |
| C1=C/C(=N\C2CCCCC2)C=C2C1=NC13CCCCC1CC1=C(CCCC1)N23 (centres undefined) | 35.5 µM (active) |
| CCCCN1C(=O)c2ccc(C(=O)NC3(C)CCS(=O)(=O)C3)cc2C1=O (centres undefined) | inactive |

| SMILES | Potency |
| --- | --- |
| CCc1cc2c(CN3CCN(CC)CC3)cc(=O)oc2cc1O | inactive |
| Cc1ccc(NC(=S)N(CCCN2CCCC2)Cc2cccn2Cc2ccc(Cl)cc2)cc1 | 39.8 µM (active) |
| CC(C)=CCC/C(C)=C/CNC(=O)CC1C[C@H](C(=O)N2CCOCC2)[C@@]2(C)c3[nH]c4ccccc4c3CCN2C1=O (some centres undefined) | 31.6 µM (active) |
| Cc1nc2ccccc2c2c(N)c3ccccc3n12 | inactive |
| COc1ccc(C(=O)c2sc(Nc3ccccc3)nc2C)cc1 | inactive |
| N#CC1=C(N)N2C(=C(C#N)C1c1ccc(Br)cc1)Nc1ccccc12 (centres undefined) | inactive |
| CC(C)c1ccc(/C=C2\Oc3c(ccc(O)c3CN3CCN(C)CC3)C2=O)cc1 | inactive |
| O=c1c2sccc2nc(SCc2cc(=O)n3cc(Br)ccc3n2)n1Cc1ccccn1 | inactive |
| CC(C)(C)c1ccc(C(=O)O/N=C(\N)Cc2cccs2)cc1 | 31.6 µM (active) |
| COc1ccccc1Cc1c(-c2ccc(OC)c(OC)c2)nc2c3ccccc3ccn12 | 39.8 µM (active) |
| CCOC(=O)c1c(C)n(O)c2ccc(Cl)cc2c1=O | inactive |
| COc1ccc(C2C=C(c3ccc(Br)cc3)Nc3nc(N4C(=O)CCC4=O)nn32)cc1 (centres undefined) | inactive |
| CC(C)n1c(=N)c(C(=O)NCCc2ccccc2)cc2c(=O)n3ccccc3nc21 | inactive |
| COc1ccc(/C=C(\C#N)c2nc3cc(C)ccc3[nH]2)cc1Oc1ccc(C(F)(F)F)cc1[N+](=O)[O-] | 44.7 µM (active) |
| C=CCC[C@@H](Cc1ccc(F)cc1)C(=O)OC[C@@H]1CCCN1C(=O)[C@@H](CC=C)CC(=O)N[C@@H](CO)Cc1ccccc1 | 28.2 µM (active) |
| CCCCOC(=O)c1ccc(NC(=O)C(=O)NCCN(CC)CC)cc1 | inactive |
| CN(C)c1ccc(/C=N/N2CCN(c3ccccn3)CC2)cc1 | inactive |
| COC(=O)c1ccc(C)c(NC(=O)CSc2nc3nc(O)cc(O)c3s2)c1 | inactive |
| Cc1ccc(OCC(=O)N2CC(C)OC(C)C2)c([N+](=O)[O-])n1 (centres undefined) | inactive |
| CCCc1nn(C)c(C(=O)Nc2cccc(CC)c2)c1Cl | inactive |
| Fc1ccc2cnc(-c3ccccc3)c(-c3cc(C(F)(F)F)cc(C(F)(F)F)c3)c2c1 | 35.5 µM (active) |
| CN(Cc1ccsc1)C(=O)CCc1nnc(CCCc2ccccc2)o1 | inactive |
| CCS(=O)(=O)c1nc(S(=O)(=O)c2ccc(C)cc2)c(N2CCN(C)CC2)s1 | inactive |
| Cc1cc(Sc2ccc([N+](=O)[O-])cn2)ccc1Br | inactive |
